Assay [1] can be described thus: Nuclear factor erythroid 2-related factor 2/antioxidant responsive element (Nrf2/ARE) small molecule agonists: qHTS cell viability counter screen in human keratinocytes (AID 1919968; active = well fitted curve in the direction sought with a large enough effect in the repeat runs; an effect the other way counts as inactive or inconclusive; note: nearly all actives have a fitted effect of over 55% in size). In outline:
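Viability counter-screen: KeratinoSens reporter cells, DMSO-delivered compounds, 23 h at 37 C, CellTiter-Fluor fluorescence.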

Assay [2] in a line: Nuclear factor erythroid 2-related factor 2/antioxidant responsive element (Nrf2/ARE) small molecule agonists: luciferase reporter gene qHTS assay in human keratinocytes (AID 1919969). Note: nearly all actives have a fitted effect of over 35% in size. Note: potency is the fitted concentration of half-maximal effect.
Assay [3] has as its target Gonadotropin-releasing hormone receptor (Homo sapiens) (UniProt P30968). In words: Human gonadotropin-releasing hormone receptor (GnRHR) small molecule agonists, calcium flux assay in GnRHR-HEK293 cells (AID 1920063). Note: nearly all actives have a fitted effect of over 35% in size. The method, boiled down: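 Tox21-format agonist screen using human GnRHR-expressing HEK293 cells and a fluorescent calcium dye; kinetic 3-min fluorescence reading after compound addition, 15-point concentration series run in triplicate.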

Assay [4] concerns the target KiSS-1 receptor (Homo sapiens) (UniProt Q969F8). In words: Human kisspeptin (KISS1R) small molecule agonists, calcium flux assay in KISS1R-HEK293 cells (AID 1920064; active = well fitted curve in the direction sought with a large enough effect in the repeat runs; an effect the other way counts as inactive or inconclusive). The method, boiled down:
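Intracellular calcium mobilization in KISS1R-HEK293 cells was recorded by fluorescence (Ex/Em 480/540) for 3 min following compound addition to cells pre-loaded 1 h with calcium dye.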

A short description of assay [5]: G protein-coupled receptor (GPCR) small molecule agonists, calcium flux assay: HEK293 wild type cell line counter screen (AID 1920065). The method, boiled down: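 In this agonist-mode screen, ATP is the positive control and DMSO the vehicle. Cells grow 18 h before a 1 h dye incubation at 37 C; signal is taken at Ex/Em 480/540 over 3 min.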
The nature of assay [6]: p53 small molecule agonists, cell-based qHTS assay with human liver microsomes: qHTS cell viability counter screen (AID 1963579). Note: nearly all actives have a fitted effect of over 45% in size. In outline:
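p53RE-bla cells, 4,000/well, dosed 5 hours after plating, with human liver microsomes (0.5 mg/mL final) plus NADPH (0.5 mg/mL final), 16 hours at 37 C. Viability read as CellTiter-Glo luminescence after 30 min at room temperature.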

The nature of assay [7]: p53 small molecule agonists, cell-based qHTS assay with rat liver microsomes: qHTS cell viability counter screen (AID 1963580). Note: nearly all actives have a fitted effect of over 45% in size. In outline:
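HCT-116 p53RE-bla, 4,000 cells/well, 5 h pre-incubation; cpd + rat liver microsomes 0.5 mg/mL + NADPH 0.5 mg/mL (final); 16 h, 37 C; CellTiter-Glo, 30 min RT; luminescence.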

Assay [8] can be described thus: p53 small molecule agonists, cell-based qHTS assay: qHTS cell viability counter screen (AID 1963581). Note: nearly all actives have a fitted effect of over 45% in size. The method, boiled down: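 Compounds are pinned onto HCT-116 p53RE-bla cells and left 16 h at 37 C. Following the reporter FRET read, ATP is quantified by CellTiter-Glo luminescence after 30 min at room temperature.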
Assay [9] concerns the target 5-hydroxytryptamine receptor 2A (Homo sapiens) (UniProt P28223). Description: 5-hydroxytryptamine receptor 2A (HTR2A) small molecule antagonists, cell-based qHTS assay (AID 1963586). Note: nearly all actives have a fitted effect of over 45% in size. In outline:
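Antagonist-mode intracellular calcium assay: DOI (4 nM) added after 5 min compound pre-incubation at room temperature to dye-loaded HTR2A-CHO cells. Fluorescence followed for 3 min, sampled every second.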

Assay [10] shares this target. Description: 5-hydroxytryptamine receptor 2A (HTR2A) small molecule agonists, cell-based qHTS assay (AID 1963587). Note: nearly all actives have a fitted effect of over 30% in size. In outline: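 Kinetic calcium-flux fluorescence (2 min, 1 sec intervals) after compound addition in agonist mode. HTR2A-CHO cells were cultured 18 h, then dye-loaded 1 h at 37 C.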
Assay [11] concerns the target Muscarinic acetylcholine receptor M1 (Homo sapiens) (UniProt P11229). Description: Cholinergic receptor muscarinic 1 (CHRM1) small molecule antagonists, cell-based qHTS assay (AID 1963588). Note: nearly all actives have a fitted effect of over 40% in size. The method, boiled down:
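CHRM1-CHO calcium-flux assay, antagonist mode. Cells were seeded 18 h, dye-loaded 1 h at 37 C and given compound for 5 min at RT, then acetylcholine was added at 50nM. FDSS fluorescence was read 3 min; 15 concentrations, three runs.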

A short description of assay [12]: cAMP Responsive Elements (CRE) small molecule agonists, cell-based qHTS assay (AID 1963590). The method, boiled down: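 FRET-based beta-lactamase readout (LiveBLAzer B/G, 2 h RT) quantified CRE activation in HEK 293T CRE-bla cells after 3 h treatment with DMSO-dissolved compounds.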
A short description of assay [13]: cAMP Responsive Elements (CRE) small molecule antagonists, cell-based qHTS assay (AID 1963591; active = well fitted inhibition curve with a large enough effect in the signal ratio in the repeat runs, not every such curve was filed as active; the % refers to the signal ratio). In outline: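 qHTS in CRE-bla HEK 293T cells: compound in DMSO, then 0.25 uM NKH477 (final), 3 h at 37 °C/5% CO2; beta-lactamase FRET read-out after 2 h substrate incubation.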
Assay [14] addresses Beta-2 adrenergic receptor (Homo sapiens) (UniProt P07550). In words: Adrenergic beta2 receptor (ADRB2) small molecule antagonists, cell-based qHTS assay (AID 1963592). Note: series mostly up to about 92 µM; nearly all actives have a fitted effect of over 50% in size. In outline: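 Cells (CHO, stable ADRB2 overexpression) incubated 18-20hr at 37C; compounds added from DMSO; agonist mix (1nM isoproterenol, 100uM IBMX, 25uM Ro-20-1724) added; 0.5hr RT; d2-cAMP and anti-cAMP-cryptate added; 1hr RT; 665/615 nm read.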

For assay [15] the target is unchanged. In words: Adrenergic beta2 receptor (ADRB2) small molecule agonists, cell-based qHTS assay (AID 1963593).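 Note: CHO cells stably overexpressing human ADRB2.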 The method, boiled down:
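CHO cells stably over-expressing ADRB2 were plated overnight at 37C, then dosed with compounds plus a stimulation mix containing 100uM IBMX and 25uM Ro-20-1724 for 0.5hr at room temperature. cAMP was measured by HTRF competition, 1hr.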

Assay [16] has as its target D(2) dopamine receptor (Homo sapiens) (UniProt P14416). In words: Dopamine D2 receptor (DRD2) small molecule agonists, cell-based qHTS assay (AID 1963594). Note: nearly all actives have a fitted effect of over 35% in size. The method, boiled down:
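cAMP accumulation in DRD2-HEK293 cells measured by HTRF after 1 h detection; compounds added 10 min before NKH477 (200nM […]) forskolin-analogue stimulation, 30 min at room temperature, with Ro20-1724 present at 0.1 mM final.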

Assay [17] shares this target. In words: Dopamine D2 receptor (DRD2) small molecule antagonists, cell-based qHTS assay (AID 1963595; active = well fitted inhibition curve with a large enough effect in the signal ratio in the repeat runs, with a control signal flat; the % refers to the signal ratio). In outline: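 Antagonist mode in DRD2-HEK293 cells: after compound addition with 0.1 mM Ro20-1724, cells received quinpirole (12 nM) and NKH477 (200 nM) for 30 min at room temperature; HTRF cAMP read after 1 h detection.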
The target of assay [18] is Muscarinic acetylcholine receptor M1 (Homo sapiens) (UniProt P11229). Description: Cholinergic receptor muscarinic 1 (CHRM1) small molecule agonists, cell-based qHTS assay (AID 1963589). Note: nearly all actives have a fitted effect of over 35% in size. The method, boiled down: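 Stable CHRM1-CHO cells (human receptor) were incubated 18 h, dye-loaded for 1 h at 37 C and exposed to test compounds for agonist activity, with calcium-dependent fluorescence followed kinetically.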
Chain of Muscarinic acetylcholine receptor M1 (Homo sapiens) (P11229 whole entry, looked up): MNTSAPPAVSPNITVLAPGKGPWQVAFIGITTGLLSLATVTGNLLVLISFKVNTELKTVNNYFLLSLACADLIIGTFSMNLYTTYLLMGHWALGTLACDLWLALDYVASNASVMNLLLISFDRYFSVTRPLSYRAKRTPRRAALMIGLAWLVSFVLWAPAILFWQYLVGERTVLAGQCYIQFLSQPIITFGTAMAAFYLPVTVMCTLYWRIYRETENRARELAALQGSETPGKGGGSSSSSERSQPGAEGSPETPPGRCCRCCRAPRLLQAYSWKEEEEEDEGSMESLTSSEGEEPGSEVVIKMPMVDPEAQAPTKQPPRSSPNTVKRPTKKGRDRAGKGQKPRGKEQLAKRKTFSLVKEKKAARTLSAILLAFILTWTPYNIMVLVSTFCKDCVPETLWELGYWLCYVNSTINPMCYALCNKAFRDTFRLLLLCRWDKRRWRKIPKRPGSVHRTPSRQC

Results filed as inconclusive are left out. Activity calls are given as the source filed them. Unless noted, calls come from the whole dose curve.

The values below come from PubChem BioAssay (Tox21).

Chain of Beta-2 adrenergic receptor (Homo sapiens) (P07550 whole entry, looked up): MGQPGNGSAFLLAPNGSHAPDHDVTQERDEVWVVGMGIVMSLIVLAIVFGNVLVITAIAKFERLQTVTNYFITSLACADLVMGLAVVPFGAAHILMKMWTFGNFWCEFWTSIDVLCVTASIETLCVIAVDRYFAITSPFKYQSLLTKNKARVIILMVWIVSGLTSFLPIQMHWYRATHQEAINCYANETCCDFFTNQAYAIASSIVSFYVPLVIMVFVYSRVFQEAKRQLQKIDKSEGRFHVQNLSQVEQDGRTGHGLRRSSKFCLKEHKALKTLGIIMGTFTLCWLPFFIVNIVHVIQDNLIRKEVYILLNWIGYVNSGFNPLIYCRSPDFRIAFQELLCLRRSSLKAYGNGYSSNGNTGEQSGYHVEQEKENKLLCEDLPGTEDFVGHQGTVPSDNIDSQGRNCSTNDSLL
Chain of 5-hydroxytryptamine receptor 2A (Homo sapiens) (P28223 whole entry, looked up): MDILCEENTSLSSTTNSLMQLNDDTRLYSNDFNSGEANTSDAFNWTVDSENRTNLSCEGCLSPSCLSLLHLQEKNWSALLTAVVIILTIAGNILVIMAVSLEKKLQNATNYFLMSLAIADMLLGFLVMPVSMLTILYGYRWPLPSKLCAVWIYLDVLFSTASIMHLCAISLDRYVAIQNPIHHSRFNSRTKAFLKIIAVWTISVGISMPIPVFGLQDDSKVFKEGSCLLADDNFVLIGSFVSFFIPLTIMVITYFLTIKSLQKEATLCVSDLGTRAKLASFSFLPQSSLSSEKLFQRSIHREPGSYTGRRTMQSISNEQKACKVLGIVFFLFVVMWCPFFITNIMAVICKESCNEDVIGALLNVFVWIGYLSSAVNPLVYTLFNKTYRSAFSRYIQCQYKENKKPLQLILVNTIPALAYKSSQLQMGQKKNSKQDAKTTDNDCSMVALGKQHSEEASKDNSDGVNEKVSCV
Chain of Gonadotropin-releasing hormone receptor (Homo sapiens) (P30968 whole entry, looked up): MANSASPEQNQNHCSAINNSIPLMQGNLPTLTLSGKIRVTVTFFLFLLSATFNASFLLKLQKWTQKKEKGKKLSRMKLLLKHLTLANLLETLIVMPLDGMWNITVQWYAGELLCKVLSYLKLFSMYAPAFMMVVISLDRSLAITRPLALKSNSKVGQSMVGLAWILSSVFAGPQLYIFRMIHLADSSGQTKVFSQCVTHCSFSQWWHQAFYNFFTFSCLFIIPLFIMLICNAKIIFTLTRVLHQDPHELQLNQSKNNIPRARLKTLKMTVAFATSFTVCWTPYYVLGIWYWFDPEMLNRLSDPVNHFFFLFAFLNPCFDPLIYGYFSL
Chain of D(2) dopamine receptor (Homo sapiens) (P14416 whole entry, looked up): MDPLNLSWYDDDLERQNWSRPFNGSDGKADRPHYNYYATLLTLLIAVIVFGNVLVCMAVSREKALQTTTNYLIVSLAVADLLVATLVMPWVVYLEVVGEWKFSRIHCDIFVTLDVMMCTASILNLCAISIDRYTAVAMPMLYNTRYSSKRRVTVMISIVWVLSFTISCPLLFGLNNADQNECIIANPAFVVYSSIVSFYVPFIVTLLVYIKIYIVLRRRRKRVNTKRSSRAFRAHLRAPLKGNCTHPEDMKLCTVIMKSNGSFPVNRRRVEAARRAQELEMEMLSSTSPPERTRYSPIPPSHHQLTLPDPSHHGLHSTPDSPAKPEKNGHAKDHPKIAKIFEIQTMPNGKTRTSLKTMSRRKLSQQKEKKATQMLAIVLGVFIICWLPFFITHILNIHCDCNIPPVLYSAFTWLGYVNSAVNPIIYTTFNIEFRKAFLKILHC
Chain of KiSS-1 receptor (Homo sapiens) (Q969F8 whole entry, looked up): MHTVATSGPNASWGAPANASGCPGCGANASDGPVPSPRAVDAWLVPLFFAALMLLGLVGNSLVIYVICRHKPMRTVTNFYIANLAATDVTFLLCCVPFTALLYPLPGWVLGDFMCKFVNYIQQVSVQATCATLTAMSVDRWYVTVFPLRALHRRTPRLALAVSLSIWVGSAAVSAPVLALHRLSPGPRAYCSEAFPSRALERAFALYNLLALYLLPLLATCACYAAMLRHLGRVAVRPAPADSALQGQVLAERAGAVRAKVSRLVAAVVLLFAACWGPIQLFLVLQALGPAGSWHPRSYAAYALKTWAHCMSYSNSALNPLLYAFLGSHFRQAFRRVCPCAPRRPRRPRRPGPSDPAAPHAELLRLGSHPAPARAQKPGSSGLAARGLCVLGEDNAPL

With `CCC1(CC)C(=O)N=C(O)NC1=O`, the Potency entry in assay [1], in assay [2], in [3], in assay [4], in assay [5] and in [6] was “inactive” throughout. Moreover, the Potency result in assay [7], in [8], in assay [9], in assay [10], in [11] and in assay [12] was “inactive” throughout. The Potency entry in assay [13], in assay [14], in [15], in [16] and in assay [17] was “inactive” in each case.
Consider `CC(C)=CC1C(C(=O)OC(C#N)c2cccc(Oc3ccccc3)c2)C1(C)C` (stereo unspecified), for which the Potency entry in assay [1], in assay [2], in [3], in assay [4], in assay [5] and in [6] was “inactive” each time. For the same compound, the Potency result in [7], in assay [8], in assay [9], in assay [10], in assay [11] and in assay [12] was “inactive” throughout. Further, the Potency entry in assay [13], in assay [14], in assay [16] and in [17] was “inactive” throughout.
For the compound `ClC(Cl)Br`, the Potency entry in assay [1], in assay [2], in [3], in [4], in [5] and in assay [6] was “inactive” each time. Besides, the Potency result in [7], in assay [8], in [9], in [10], in assay [11] and in assay [18] was “inactive” each time. The Potency entry in assay [12], in [13], in [15], in assay [16] and in [17] was “inactive” throughout.
On to `O=C(O)[C@H](O)[C@@H](O)C(=O)O`, for which the Potency entry in [1], in assay [2], in assay [3], in assay [4], in [5] and in assay [6] was “inactive” in each case. The Potency result in assay [7], in [8], in assay [9], in assay [10], in [11] and in assay [18] was “inactive” throughout. In addition, the Potency entry in [12], in assay [13], in assay [14], in assay [16] and in [17] was “inactive” in each case.
For the compound `CCc1cc2c(s1)-n1c(C)nnc1CN=C2c1ccccc1Cl`, the Potency entry in assay [1], in [2], in assay [3], in assay [4], in assay [5] and in [6] was “inactive” throughout. In addition, the Potency result in assay [7], in assay [8], in assay [9], in assay [10], in assay [11] and in assay [12] was “inactive” throughout. In [16], the Potency entry was “inactive”.
In the case of `Nc1ccc(Sc2ccc(N)cc2)cc1`, the Potency entry in assay [1], in assay [3], in assay [4], in assay [5], in assay [6] and in assay [7] was “inactive” throughout. Moreover, the Potency result in assay [8], in assay [9], in assay [10], in assay [11], in assay [18] and in [13] was “inactive” throughout. The Potency result in assay [14] and in assay [17] was “inactive” throughout. Besides, the Potency in assay [2] is 68.6 µM (active).
With `CC(Oc1cc(Cl)c(Cl)cc1Cl)C(=O)O` (stereo unspecified), the Potency result in [1], in assay [2], in [3], in [4], in assay [5] and in [6] was “inactive” throughout. For the same compound, the Potency result in assay [7], in assay [8], in assay [9], in assay [10], in assay [18] and in [14] was “inactive” each time. Further, the Potency result in assay [16] and in assay [17] was “inactive” throughout.
With `CC(C)[C@]12CC(=O)[C@H](C)[C@H]1C2`, the Potency entry in [1], in [2], in assay [3], in assay [4], in assay [5] and in assay [6] was “inactive” in each case. In addition, the Potency entry in [7], in assay [8], in assay [9], in assay [10], in [11] and in [18] was “inactive” each time. Further, the Potency result in [12], in [15], in [16] and in assay [17] was “inactive” throughout.
With `O=C(C(Cl)(Cl)Cl)C(Cl)(Cl)Cl`, the Potency entry in assay [1], in [2], in assay [3], in assay [4], in assay [5] and in [6] was “inactive” each time. In addition, the Potency entry in assay [7], in [8], in assay [9], in assay [10], in [11] and in assay [18] was “inactive” each time. The Potency result in assay [13], in [14], in assay [16] and in assay [17] was “inactive” each time.
